In PubChem BioAssay (NCATS):
Inconclusive results are not listed. Calls of active or inactive are those of the source. Calls come from the whole dose curve; as a rule, active = well fitted curve in the direction sought with a large enough effect; inconclusive = small, poorly fitted or top-dose-only effect, or another doubt; inactive = no such curve, though single readings can be large; an effect the other way counts as inactive or inconclusive.

Assays:
[1] = Quantitative High-Throughput drug screen in 47 multiple myeloma cell lines against the NCATS MIPE library collection: MOLP8_DSMZ cell viability assay (AID 1918977); conditions: MOLP8 myeloma viability, CellTiter-Glo ATP luminescence, 48 h; series mostly up to 45.8 µM; note: nearly all actives have a fitted effect of over 45% in size
Outline: (§1)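 Viability after 48 h drug exposure was measured as ATP-dependent luminescence. Cells, 500 per well, sat at 37 °C under 5% CO2; DMSO wells set 100%, media-only wells 0%.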

[2] = Quantitative High-Throughput drug screen in 47 multiple myeloma cell lines against the NCATS MIPE library collection: NCIH929_DSMZ cell viability assay (AID 1918978); conditions: NCI-H929 myeloma viability, CellTiter-Glo ATP, 48 h; series mostly up to 45.8 µM; note: nearly all actives have a fitted effect of over 35% in size
Outline: as §1

[3] = Quantitative High-Throughput drug screen in 47 multiple myeloma cell lines against the NCATS MIPE library collection: OCIMY1_PLB cell viability assay (AID 1918979); conditions: OCI-MY1 myeloma viability, CellTiter-Glo ATP, 48 h; series mostly up to 45.8 µM; note: nearly all actives have a fitted effect of over 35% in size
Outline: as §1

[4] = Quantitative High-Throughput drug screen in 47 multiple myeloma cell lines against the NCATS MIPE library collection: MM1R_ATCC cell viability assay (AID 1918981); conditions: MM1R multiple myeloma cells, CellTiter-Glo viability, 48 h; series mostly up to 45.8 µM; note: nearly all actives have a fitted effect of over 35% in size
Outline: as §1

[5] = Quantitative High-Throughput drug screen in 47 multiple myeloma cell lines against the NCATS MIPE library collection: KMS28PE_JCRB cell viability assay (AID 1918983); conditions: KMS28PE multiple myeloma viability, CellTiter-Glo ATP, 48 h; series mostly up to 45.8 µM; note: nearly all actives have a fitted effect of over 35% in size
Outline: as §1

[6] = Quantitative High-Throughput drug screen in 47 multiple myeloma cell lines against the NCATS MIPE library collection: L363_DSMZ cell viability assay (AID 1918984); conditions: L363 myeloma viability, CellTiter-Glo ATP luminescence, 48 h; series mostly up to 45.8 µM; note: nearly all actives have a fitted effect of over 40% in size
Outline: as §1

[7] = Quantitative High-Throughput drug screen in 47 multiple myeloma cell lines against the NCATS MIPE library collection: KMS34_JCRB cell viability assay (AID 1918985); conditions: KMS34 myeloma viability, CellTiter-Glo ATP luminescence, 48 h; series mostly up to 45.8 µM; note: nearly all actives have a fitted effect of over 40% in size
Outline: as §1

[8] = Quantitative High-Throughput drug screen in 47 multiple myeloma cell lines against the NCATS MIPE library collection: MM1S_ATCC cell viability assay (AID 1918980); conditions: MM1S myeloma viability, CellTiter-Glo ATP luminescence, 48 h; series mostly up to 45.8 µM; note: nearly all actives have a fitted effect of over 45% in size
Outline: as §1

[9] = Quantitative High-Throughput drug screen in 47 multiple myeloma cell lines against the NCATS MIPE library collection: LP1_DSMZ cell viability assay (AID 1918982); conditions: LP1 myeloma viability, CellTiter-Glo ATP luminescence, 48 h; series mostly up to 45.8 µM; note: nearly all actives have a fitted effect of over 35% in size
Outline: as §1

[10] = Quantitative High-Throughput drug screen in 47 multiple myeloma cell lines against the NCATS MIPE library collection: OCIMY7_PLB cell viability assay (AID 1918987); conditions: OCI-MY7 myeloma viability, CellTiter-Glo ATP, 48 h; series mostly up to 45.8 µM; note: nearly all actives have a fitted effect of over 65% in size
Outline: as §1

Measured: Potency
Potency is the fitted concentration of half-maximal effect.

CC(C)[C@H]1C(=O)N[C@H](CO)Cc2c[nH]c3cccc(c23)N1C
active: [1] 0.166 µM | [5] 0.264 µM
inactive: [2] | [3] | [4] | [6] | [7]

C[C@@H]1[C@H](O)[C@@H](C)C=CC=CCCC=CC=CC=CC=C[C@H](O[C@H]2O[C@@H](C)[C@H](O)[C@@H](N)[C@@H]2O)CC2O[C@](O)(C[C@@H](O)[C@H](O)CC[C@@H](O)C[C@@H](O)C[C@@H](O)CC(=O)O[C@H]1C)C[C@H](O)[C@H]2C(=O)O
not listed: [6] | [7] | [10]
inactive: all other assays above

c1ccc(CCCN2CCN(CCOC(c3ccccc3)c3ccccc3)CC2)cc1
active: [1] 20.9 µM | [2] 23.5 µM | [3] 23.5 µM | [4] 23.5 µM | [9] 20.9 µM

COc1cccc2c1[C@]13CCN(CC4CC4)[C@H](C2)[C@]1(OC)CCC(=O)C3
not listed: [6] | [7]
inactive: all other assays above

CC(C)(C)[C@]1(O)C[C@@H]2OC(=O)C[C@@]23C(=O)O[C@@H]2OC(=O)[C@H](O)C213 (stereo partly drawn)
not listed: [6] | [7] | [10]
inactive: all other assays above

C[C@@H]1CC[C@@]2(OC1)O[C@H]1C[C@H]3[C@@H]4CC=C5C[C@@H](O[C@@H]6O[C@H](CO)[C@@H](O[C@@H]7O[C@@H](C)[C@H](O)[C@@H](O)[C@@H]7O)[C@H](O)[C@@H]6O[C@@H]6O[C@@H](C)[C@H](O)[C@@H](O)[C@@H]6O)CC[C@]5(C)[C@@H]4CC[C@]3(C)[C@@H]1[C@H]2C
active: [1] 1.87 µM | [2] 4.18 µM | [3] 1.66 µM | [4] 2.09 µM | [9] 2.96 µM | [5] 2.96 µM | [6] 1.87 µM

CO[C@H]1CCC(O[C@H]2C[C@H]([C@]3(C)CC[C@]4(C[C@H](O)[C@@H](C)[C@@H]([C@@H](C)C=C(C)C(=O)[C@H](C)C[C@H](C)C(=O)O)O4)O3)O[C@]3(O[C@@H]([C@H]4O[C@@](O)(CO)[C@H](C)C[C@H]4C)C[C@H]3C)[C@H]2C)O[C@H]1C (stereo partly drawn)
active: [1] 0.296 µM | [2] 0.833 µM | [3] 5.26 µM | [8] 0.296 µM | [4] 1.05 µM | [9] 0.833 µM | [5] 3.72 µM

C[C@]12CC[C@H](O)CC1=CC[C@H]1[C@H]3CCC(=O)[C@@]3(C)CC[C@@H]12
inactive: [1] | [2] | [3] | [4] | [9] | [5]

Cc1[nH]nc2ccc(-c3cncc(OC[C@@H](N)Cc4c[nH]c5ccccc45)c3)cc12
active: [1] 0.264 µM | [2] 1.05 µM | [3] 1.87 µM | [8] 0.833 µM | [4] 1.48 µM | [9] 1.66 µM | [5] 0.833 µM | [7] 1.32 µM | [10] 0.0264 µM

CC(C)N(CCNC(=O)CN1CCCC1=O)C(C)C
not listed: [7] | [8] | [10]
inactive: all other assays above

C[C@H]1CCCC=CC2C[C@H](O)C[C@@H]2[C@H](O)C=CC(=O)O1 (stereo partly drawn)
not listed: [5] | [6]
inactive: all other assays above

CC(C)(O)C=CC(=O)[C@](C)(O)[C@H]1[C@H](O)C[C@]2(C)[C@@H]3CC=C4[C@@H](C=C(O)C(=O)C4(C)C)[C@]3(C)C(=O)C[C@@]12C
active: [1] 0.0469 µM | [2] 0.0469 µM | [3] 0.105 µM | [8] 0.0418 µM | [4] 0.0372 µM | [9] 0.418 µM | [5] 1.66 µM | [7] 0.0332 µM

COc1ccc2c(c1)[C@]13CCCCC1C(C2)N(C)CC3 (stereo partly drawn)
not listed: [7] | [8] | [10]
inactive: all other assays above

CC(C)[C@]12O[C@@H]1[C@@H]1O[C@]13[C@]1(O[C@H]1C[C@@H]1C4=C(CC[C@@]13C)C(=O)OC4)[C@H]2O
not listed: [6]
inactive: all other assays above

c1ccc2c(CN3CCNCC3)cccc2c1
not listed: [6] | [7] | [10]
inactive: all other assays above

C[C@@H]1CC[C@H]2[C@@H](C)C(=O)O[C@@H]3O[C@@]4(C)CC[C@H]1[C@]32OO4
inactive: [3] | [4] | [9] | [5]
active: [1] 0.187 µM | [2] 13.2 µM | [8] 0.296 µM | [7] 2.96 µM | [10] 1.87 µM
